Structures are written as SMILES. Results filed as inconclusive are left out. A call without a number means that no potency is given here. Active and inactive are the calls of the source. Calls follow the shape of the dose curve; as a rule, active = well fitted cell-killing curve with a large enough effect; inconclusive = small, poorly fitted or top-dose-only effect; inactive = flat fitted curve, though single readings scatter.

The record followed here is PubChem BioAssay (NCATS).
Potency is read from the fitted curve at half-maximal effect.

The nature of this assay: Cell Viability - LYMP1-003 - Assay at 40 hr (AID 964). Also: nearly all actives have a fitted effect of over 60% in size. To be noted: LYMP1-003 lymphoblastoid viability; series mostly up to 92.2 µM. The source says:
NIH Chemical Genomics Center [NCGC]
NIH Molecular Libraries Screening Centers Network [MLSCN]
National Institutes of Environmental Health Sciences [NIEHS]
National Toxicology Program [NTP]
We have developed a 1536-well cell-based assay for quantitative high throughput screening (qHTS) against a number of cell lines to determine in vitro cytotoxicity of small molecules. This particular assay uses a human lymphoblastoid cell line (LYMP1-003) purchased from Coriell Institute for Medical Research.
NCGC Assay Protocol Summary:
The CellTiter-Glo luminescent cell viability assay (Promega) is a homogeneous method to measure the number of viable cells in culture. The end point readout of this assay is based on quantitation of intracellular ATP, an indicator of metabolic activity, using the luciferase reaction. Luciferase catalyzes the oxidation of beetle Luciferin to oxyluciferin and light in the presence of ATP. The luminescent signal is proportional to amount of ATP present.
Using the CellTiter-Glo luminescent cell viability assay, the amount of cellular ATP was measured in the lymphoblastoid cell line with complete culture medium following compound treatment for 40 hours. The assay was performed in opaque white Kalypsys 1536-well plates. In the screen, tetraoctylammonium bromide was used as positive control. Library compounds were measured for their ability to cause acute toxicity in the cell line, as reflected by a decrease in intracellular ATP levels, in a concentration-dependent manner. […] AC50 values were determined from concentration-response data modeled with the standard Hill equation.
qHTS protocol for CellTiter Glo lymphoblastoid cellular assay
[Step] [Parameter] [Value] [Description]
1. Reagent; 5 uL; 2500 lymphoblastoid cells/well
2. Time; 5 hr; 37 C incubation
4. Controls; 23 nL; Tetraoctylammonium bromide 6.4pM to 92 uM
5. Time; 40 hr; 37 C incubation
6. Reagent; 5 uL; CellTiter Glo reagent
7. Time; 30 min; Room Temperature
8. Detection; Luminescence; Viewlux plate reader
Keywords: cell viability, cytotoxicity, lymphoblastoid cell line, luminescence, NTPHTS, NTPHTS_NCGC, NIEHS, DSSTox, MLSMR, MLSCN, NIH Roadmap, qHTS, NCGC
Consider `CCc1ccc(C(c2ccc(CC)cc2)C(Cl)Cl)cc1`, for which the Potency result was “inactive”. For `NC(=O)Nc1nc2ccccc2[nH]1`, the Potency entry was “inactive”. In the case of `O=C1OC(=O)c2ccccc21`, the Potency result is “inactive”. To `C=CC1CO1` (stereo not given) belongs “inactive”; to `C/C(Cl)=C/CCl`, “inactive”. As for `CC(C)COC(=O)COc1cc(Cl)c(Cl)cc1Cl`, the Potency result is “inactive”. To `C[Si](C)(C)Cl` belongs “inactive”; to `O=C1c2ccccc2C(=O)C1(O)O`, “inactive”; to `COc1ccc(C(=O)Nc2ccccc2)cc1[N+](=O)[O-]`, “inactive”.

As for `COc1ccc(C)cc1N`, the Potency result was “inactive”.

As for `Nc1cnn([C@@H]2O[C@H](CO)[C@@H](O)[C@H]2O)c(=O)n1`, the Potency result was “inactive”. With `Clc1nc2ccccc2nc1Cl` the entry was “inactive”.

Consider `Nc1cc([N+](=O)[O-])ccc1O`, for which the Potency result is “inactive”. With `c1ccc(Nc2cccc3ccccc23)cc1` the entry was “inactive”; with `S=C(NC1CCCCC1)NC1CCCCC1`, “inactive”. To `c1ccncc1` belongs “inactive”. With `O=C(OCc1ccccc1)c1ccccc1O` the entry was “inactive”; with `CCCCCCCCC1CO1` (stereo not given), “inactive”; with `O=[N+]([O-])c1ccc(F)cc1F`, “inactive”. For `CC(CCC(=O)O)(c1ccc(O)cc1)c1ccc(O)cc1`, the Potency result was “inactive”. With `CC(=O)Nc1cccc(C)c1` the entry was “inactive”; with `Cc1cc(=O)oc2cc(O)cc(O)c12`, “inactive”; with `c1ccc2c(c1)ccc1ccccc12`, “inactive”. To `Cc1c(N)cccc1Cl` belongs “inactive”; to `c1cc2c3c(c1)ccc1cccc(c13)C2`, “inactive”; to `C=CC(=O)OCCCCCCOC(=O)C=C`, 39.8 µM (active). To `CC(C)OCC1CO1` (stereo not given) belongs “inactive”; to `Brc1cc(Br)c(Oc2cc(Br)c(Br)cc2Br)cc1Br`, “inactive”; to `Nc1ccc(-c2ccc(N)c(O)c2)cc1O`, “inactive”. Regarding `Cc1ccc(N)cc1[N+](=O)[O-]`, the Potency result is “inactive”. `C=CC(=O)CC`: the Potency result is “inactive”.

On to `C=Cc1cccc(C)c1`, for which the Potency result is “inactive”.

As for `Brc1cc(Oc2cc(Br)c(Br)c(Br)c2Br)c(Br)c(Br)c1Br`, the Potency entry is “inactive”. To `C=CC(C)(O)CCCC(C)CCCC(C)CCCC(C)C` (stereo not given) belongs “inactive”.

Regarding `c1ccc(CSCc2ccccc2)cc1`, the Potency result was “inactive”. Turning to `Cc1ccc2ccc3cccc4ccc1c2c34`, the Potency result is “inactive”. With `CCC(Cl)CC(Cl)C(Cl)C(Cl)C(Cl)C(C)Cl` (stereo not given) the entry was “inactive”; with `Oc1ccc2c(c1)OCO2`, “inactive”. With `c1ccc(SCCSc2ccccc2)cc1` the entry was “inactive”; with `CCCCC(CC)COCCCN` (stereo not given), “inactive”.
